From PubChem BioAssay
CD40 NFkB inh: CD40 pathway inhibition in BL2 cells. BL2 NF-kB luciferase reporter, CD40L-induced, 4 h. inhibition, % at 10 µM. hit rate 0.94% among 83,000. AID 1053188;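 active = mean inhibition of at least 50% with a set share of replicates also reaching that level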
Of the large screens only hits and unclear results are named; the others gave an inactive call; [ ] = remark or other dose. This is one part of a sample in which hits are shown more often than they occur.

O=C(c1ccc(-c2ccc([N+](=O)[O-])cc2)o1)N1CCCC(C(F)(F)F)C1 (stereo not given)	CD40 NFkB inh 61
C[C@H]1CN([C@@H](C)CO)C(=O)c2c(c3ccccc3n2C)-c2ccccc2CO[C@H]1CN(C)C(=O)Nc1ccccc1C(F)(F)F	CD40 NFkB inh 59[25 µM]
O=C(Nc1cccc(F)c1)N1C[C@@H]2N[C@H](C1)C2c1ccc(-c2ccccc2F)cc1 (stereo not given in full)	none
NS(=O)(=O)c1ccc(Cl)c(S(N)(=O)=O)c1	none
Fc1ccc(-c2ccc(C3[C@@H]4CN(Cc5cccc(F)c5)C[C@H]3N4)cc2)cc1 (stereo not given in full)	none
CN(CC(=O)N1CCCCC1)S(=O)(=O)c1ccc(Cl)cc1	none
C[C@H]1CN([C@@H](C)CO)C(=O)c2c(c3ccccc3n2C)-c2ccccc2CO[C@H]1CN(C)C(=O)Nc1cccc(Cl)c1Cl	none
C[C@@H]1CN([C@H](C)CO)C(=O)c2ccccc2-c2ccccc2CO[C@@H]1CN(C)S(=O)(=O)c1ccc([N+](=O)[O-])cc1	none
CN1C(=O)c2cc(NC(=O)C3CC3)ccc2OC[C@H]2O[C@@H](CC(=O)O)CC[C@H]21	none
COc1cc2c(cc1OC)C(=O)N(C)CC2	none
OC1CC2CCC(C1)N2CCCN1c2ccccc2Sc2ccc(Cl)cc21 (stereo not given)	CD40 NFkB inh 54
C[C@@H]1CCCCO[C@H](CN(C)C(=O)Nc2ccc(C(F)(F)F)cc2)[C@@H](C)CN([C@H](C)CO)C(=O)c2cc(NS(=O)(=O)c3cn(C)cn3)ccc2O1	none
CN1C(=O)c2cc(NC(=O)C3CCOCC3)ccc2OC[C@H]2O[C@@H](CC(=O)NCC3CC3)CC[C@H]21	none
CCc1nc(SCc2ccc(C(=O)OC)o2)n[nH]1	none
C[C@H]1C[C@H]2[C@@H]3CCC4=CC(=O)C=C[C@]4(C)[C@@]3(Cl)[C@@H](O)C[C@]2(C)[C@@]1(O)C(=O)CO	none
CCN(CC)CCCNc1nc2ccccc2c2[nH]c3ccc(OC)cc3c12	CD40 NFkB inh 103
COc1cccc(CNC(=O)[C@@H]2N[C@@H]3c4ccc(/C=C/c5ccccc5)c(=O)n4C[C@@H]3[C@H]2CO)c1	none
C[C@@H]1CN([C@@H](C)CO)C(=O)c2cc(-c3cccnc3)cnc2O[C@H]1CN(C)C(=O)Nc1ccccc1	none
O=C(NCc1ccccn1)C1CCN(S(=O)(=O)c2ccccc2)CC1	none
O=C(C[C@H]1C[C@@H]2c3cc(NC(=O)c4ccc5c(c4)OCO5)ccc3O[C@@H]2[C@@H](CO)O1)NCC(F)(F)F	none
C[C@H]1CN([C@@H](C)CO)C(=O)c2c(c3ccccc3n2C)-c2ccccc2CO[C@@H]1CN(C)Cc1ccc(C(F)(F)F)cc1	none
COc1ccc(S(=O)(=O)N2CC[C@H]3[C@H](CO)Nc4ccc(Br)cc4[C@H]32)cc1	none
O=C(C[C@@H]1C[C@H]2c3cc(NC(=O)Nc4ccccc4F)ccc3O[C@H]2[C@H](CO)O1)NC1CCCCC1	none
COc1cccc(CN(C)C[C@H]2OCc3ccccc3-c3c(n(C)c4ccccc34)C(=O)N([C@H](C)CO)C[C@H]2C)c1	none
CC(C)OCCCNC(=O)CNC(=O)c1ccc(Cl)c(Cl)c1	CD40 NFkB inh 27
CC(=O)N1[C@H](C(=O)Nc2ccccc2)[C@@H](CO)[C@@H]2Cn3c(ccc(C4=CCCCC4)c3=O)[C@@H]21	none
O=C(C[C@@H]1CC[C@@H]2[C@H](COC[C@H](O)CN2C(=O)c2ccc3c(c2)OCO3)O1)NCCN1CCCC1	none
COc1ccccc1-c1ccc([C@H]2[C@@H](C#N)N(C(=O)C3CCC3)[C@H]2CO)cc1	none
O=C(Nc1ccc(C(F)(F)F)cc1)Nc1ccc2c(c1)[C@H]1C[C@@H](CC(=O)N3CCc4ccccc4C3)O[C@H](CO)[C@H]1O2	CD40 NFkB inh 50[25 µM]
Cc1noc(/C=C/c2ccccn2)c1[N+](=O)[O-]	CD40 NFkB inh 42.5
COc1ccc(Cl)c2sc(N(CCN(C)C)C(=O)CCS(=O)(=O)c3ccc(C)cc3)nc12	none
CC(C)[C@H](N)C(=O)N[C@H]1CCC2C3CC=C4C[C@@H](O)CC[C@]4(C)C3CC[C@@]21C (stereo not given in full)	CD40 NFkB inh 71
COCCNC(=O)c1ccc(Cl)c(Cl)c1	none
CC1CCN(Cc2nc(Cl)c3c4c(sc3n2)CCC4)CC1	none
C[C@@H]1CN([C@@H](C)CO)C(=O)CCCn2cc(nn2)CO[C@H]1CN(C)Cc1ccc2cccnc2c1	none
O=S(=O)(c1cccc2cccnc12)N1CCN(c2ccccc2)CC1	none
O=C(CN1c2ccccc2Sc2ccccc21)N/N=C/c1ccc(Cl)cc1	none
COc1cccc2c1C(=O)c1c(O)c3c(c(O)c1C2=O)C[C@@](O)(C(C)=O)C[C@@H]3OC1CC(N)C(O)C(C)O1 (stereo not given in full)	CD40 NFkB inh 87.2[25 µM]
O=C(Cc1ccncc1)Nc1ccc2c(c1)[C@@H]1C[C@@H](CC(=O)N3CCc4ccccc4C3)O[C@H](CO)[C@@H]1O2	none
CCOC(=O)C1CCCN(CCC(C)c2ccccc2)C1 (stereo not given)	none
C[C@@H]1CN([C@H](C)CO)C(=O)c2c(c3ccccc3n2C)-c2ccccc2CO[C@@H]1CN(C)Cc1ccc(C(F)(F)F)cc1	none
CN(C)S(=O)(=O)c1cccc(-c2cn3ccccc3n2)c1	none
Cc1ccc2nc(C(F)(F)F)c(C#N)c(N)c2c1	CD40 NFkB inh 107.8
CC(=NNc1nc2ccccc2o1)c1cc2ccccc2cn1	none
C[C@H](CO)N1C[C@H](C)[C@H](CN(C)Cc2ccc(Oc3ccccc3)cc2)Oc2ccc(NC(=O)Cn3cnnn3)cc2CC1=O	none
COCC(=O)N1C[C@@H](C)[C@@H](OC)CN(C)C(=O)c2ccc(NC(=O)Nc3cccc(F)c3)cc2OC[C@@H]1C	none
C[C@H]1CN([C@@H](C)CO)C(=O)c2ccccc2-c2ccccc2CO[C@@H]1CN(C)C(=O)Nc1cccc(F)c1	none
CCNC(=O)[C@@H]1[C@@H](CO)[C@@H]2Cn3c(cccc3=O)[C@@H]2N1C(=O)CC1CC1	none
COc1ccc(S(=O)(=O)N(C)C[C@H]2Oc3ccc(NC(=O)CCN4CCOCC4)cc3CC(=O)N([C@@H](C)CO)C[C@H]2C)cc1	none
O=C(CCl)N=c1sccn1Cc1ccc(Cl)cc1Cl	CD40 NFkB inh 88.9
Cc1ccccc1S(=O)(=O)N1[C@H](C#N)[C@@H](c2ccc(C#CC3CCCC3)cc2)[C@@H]1CO	none
S=C(Nc1ccccc1Oc1ccccc1)NC1CCCC1	none
O=C(c1cccnc1)N1CC(=O)N2[C@H](CO)[C@H](c3ccc(-c4ccccc4F)cc3)[C@H]2C1	none
C[C@H](CO)N1C[C@H](C)[C@@H](CN(C)S(=O)(=O)c2ccccc2)OCc2ccccc2-c2ccccc2C1=O	none
C[C@@H]1CN([C@H](C)CO)C(=O)c2c(c3ccccc3n2C)-c2ccccc2CO[C@H]1CN(C)C(=O)c1cc(Cl)cc(Cl)c1	CD40 NFkB inh 51[25 µM]
C[C@H](CO)N1C[C@H](C)[C@@H](CN(C)C(=O)Nc2cccc(Cl)c2Cl)OCc2ccccc2-c2c(n(C)c3ccccc23)C1=O	none
C[C@H](CO)N1C[C@H](C)[C@H](CN(C)CC2CC2)OCc2cnnn2CCCC1=O	none
O=C(c1cnccn1)N1CC(=O)N2[C@@H](CO)[C@H](c3ccc(/C=C/c4ccccc4)cc3)[C@@H]2C1	none
Cc1ccccc1S(=O)(=O)N[C@@H]1CC[C@@H](CCNS(=O)(=O)c2cccc(F)c2)O[C@@H]1CO	none
